# From the supplement of paper PMC10127200
# Structures can show the parent of a compound that is named as a salt.
# Key:
# Experiment in all cases: Euclidean distance of Cell Painting phenotypic profile (signed KS, 77 features) to DMSO centroid (dimensionless distance); 5 or 10 uM (library dependent); higher = stronger phenotypic change vs DMSO (phenoactivity)
# Settings in all cases: 48 h
# 786-O = tested on: 786-O
# Summary of the method: (§1)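 Library compounds were applied at 10 or 5 uM, depending on the library, with 0.1% DMSO final, for 48 h to five cancer lines and a healthy fibroblast line. After staining, cells were imaged confocally at 20X across 9 fields per well, and Harmony extracted 77 features, each scored as a signed Kolmogorov-Smirnov statistic against vehicle wells on the same plate. Phenoactivity is the Euclidean distance between each profile and the median vehicle profile, with profiles first plate-position corrected, correlation-weighted and averaged over replicates at the top dose.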
# A549 = tested on: A549
# Summary of the method: as §1
# DU145 = tested on: DU145
# Summary of the method: as §1
# FB = tested on: FB
# Summary of the method: as §1
# HEPG2 = tested on: HEPG2
# Summary of the method: as §1
# OVCAR4 = tested on: OVCAR4
# Summary of the method: as §1
SMILES,Euclidean distance (786-O),Euclidean distance (A549),Euclidean distance (DU145),Euclidean distance (FB),Euclidean distance (HEPG2),Euclidean distance (OVCAR4)
FC(F)(c1ccc2ncccc2c1)c1nnc2ccc(-c3ccncc3)nn12,1.6,0.84,2.54,0.717,1.24,1.2
CC(=O)Nc1cccc(-n2c(=O)n(C3CC3)c(=O)c3c(Nc4ccc(I)cc4F)n(C)c(=O)c(C)c32)c1,3.52,3.28,3.33,3.79,1.56,1.94
COc1nc(C)cnc1NS(=O)(=O)c1cccnc1-c1ccc(-c2nnco2)cc1 [Zibotentan (ZD4054)],1.49,0.567,0.656,0.844,1.11,0.898
CC1(C)CC(=O)c2c(C(F)(F)F)nn(-c3ccc(C(N)=O)c(N[C@H]4CC[C@H](O)CC4)c3)c2C1,3.06,2.99,3.09,3.59,3.83,2.73
CCOc1cc([C@@H](CS(C)(=O)=O)N2C(=O)c3cccc(NC(C)=O)c3C2=O)ccc1OC,1.2,0.481,1.78,0.934,0.783,0.611
CCCc1nc(C)c2c(=O)nc(-c3cc(S(=O)(=O)N4CCN(CC)CC4)ccc3OCC)[nH]n12 [Vardenafil HCl Trihydrate],1.18,0.732,1.26,1.02,0.77,0.83
O=C(Nc1ncc([N+](=O)[O-])s1)c1ccccc1O [Tizoxanide],2.03,1.85,2.61,2.81,2.81,1.81
CCC[C@@H]1C[C@@H](C(=O)N[C@@H]([C@H]2O[C@H](SC)[C@H](O)[C@@H](O)[C@H]2O)[C@H](C)Cl)N(C)C1 [Clindamycin],0.793,0.77,0.629,1.14,0.601,0.602
CCOC(N)=O [Urethane],1.2,0.492,0.675,0.718,0.46,1.46
C#Cc1cccc(Nc2ncnc3cc(OC)c(OCCCCCCC(=O)NO)cc23)c1,3.46,4.62,2.02,3.43,1.85,1.93
C=CCN1CCCC1CNC(=O)c1cc2nn[nH]c2cc1OC (centres undefined) [Alizapride HCl],0.796,1.43,1.04,1.13,1.28,0.984
CO/N=C(\C(=O)N[C@@H]1C(=O)N2C(C(=O)O)=C(COC(C)=O)CS[C@H]12)c1csc(N)n1 [Cefotaxime],1.26,0.798,0.573,0.69,0.777,0.905
Cc1cc(Nc2cc(CN3CCOCC3)c3nc(C)c(Cc4ccc(Cl)cc4F)n3n2)n[nH]1,3.25,3.37,2.63,1.71,2.95,3.19
CC(C)(C)c1ccc(C(O)CCCN2CCC(C(O)(c3ccccc3)c3ccccc3)CC2)cc1 (centres undefined) [Terfenadine],1.05,4.51,1.53,1.18,1.05,1.52
Cc1nn(-c2ccccc2)c(C)c1C=NN1CCN(Cc2ccccc2)CC1,1.24,1.25,0.724,0.733,1.16,1.34
O=C(O)C1(c2ccc(-c3ccc(Cl)c(Cl)c3)c(F)c2)CC1,0.785,1.02,1.42,1.35,1.17,1.72
OCCN1CCN(CC/C=C2/c3ccccc3Sc3ccc(C(F)(F)F)cc32)CC1 [Flupenthixol dihydrochloride],1.63,2.21,1.71,2.52,2.68,2.01
Nc1nc2[nH]cnc2c(=S)[nH]1 [Thioguanine],1.65,2.5,1.48,0.807,3.13,2.12
CCCCCCCCCCCC(=O)O [Lauric Acid],1.1,0.784,1.21,1.34,0.884,0.985
CO/N=C(\C(=O)N[C@@H]1C(=O)N2C(C(=O)O)=C(CSc3nnnn3C)CS[C@H]12)c1csc(N)n1 [Cefmenoxime hydrochloride],0.657,0.643,1.22,0.686,0.775,0.594
CCCCCC(=O)O[C@]1(C(C)=O)CC[C@H]2[C@@H]3CCC4=CC(=O)CC[C@]4(C)[C@H]3CC[C@@]21C [Hydroxyprogesterone caproate],0.774,1.41,2.27,1.18,0.603,0.921
c1cn2cc(-c3ccc4cn[nH]c4c3)nc(Nc3ccc(N4CCOCC4)cc3)c2n1 [Entospletinib (GS-9973)],2.51,2.15,2.1,0.923,0.994,1.42
O=C(/C=C/c1cccc(S(=O)(=O)Nc2ccccc2)c1)NO [Belinostat (PXD101)],1.71,2.39,2.38,1.82,1.99,1.12
CC(C)(Oc1ccc(C2CC2(Cl)Cl)cc1)C(=O)O (centres undefined) [Ciprofibrate],1.02,0.831,0.853,0.589,0.698,1.05
